Laboratory results reported in PubChem BioAssay (NCI).
Values joined by “and” are separate entries in the source; they are usually repeats but may differ in a detail not shown here. Equal entries are not always repeated. The panel holds about 83,000 compounds, 20% with a hit somewhere; the sample as a whole holds those more often.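 Results are percent growth after 48 hours of single-concentration exposure. 100 means growth as in untreated cells, lower positive values show inhibition; negative values down to -100 show cell death.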 Active and inactive are the calls of the source. The calls were made as follows: active = growth percent below 10; inactive = the rest.

test system: MDA-MB-468 breast; experiment: NCI-60 one-dose screen, 48 h (100 = growth as untreated, 0 = no growth, -100 = all killed); conditions: 10 µM unless noted

Compound	growth
CCOC(=O)Oc1c(OC)cc(C(=O)O[C@@H]2C[C@@H]3CN4CCc5c([nH]c6cc(OC)ccc56)[C@H]4C[C@@H]3[C@H](C(=O)OC)[C@H]2OC)cc1OC	98.8% (inactive)
COc1cc2cc(Oc3ccc(NC(=O)Nc4cccc(C(F)(F)F)c4)cc3)c(C)nc2cc1OCCN1CCOCC1	-3.82% (active)
COC(=O)[C@]1(C)CCC[C@]2(C)c3ccc(C(C)C)cc3C(=O)[C@@H](Br)[C@@H]12	78.3% (inactive)
CC(C)(C)CC(C)(C)N(CSc1ccc(Cl)cc1)CSc1ccc(Cl)cc1	63.7% (inactive)
CCCCN(CCCC)CCCCCCCCCCO	99.8% (inactive)
COc1ccc(C(=O)N2c3ccccc3Sc3ccccc32)c(C(F)(F)F)c1	29.7% (inactive)
O=C1[C@@H]2Cc3c([nH]c4ccccc34)[C@H](c3c(Cl)cccc3Cl)N2C(=O)CN1C1CCN(Cc2c(F)cccc2F)CC1	102% (inactive)
CCN(CC)C(=O)O/N=C(/C)c1ccccc1	96.5% (inactive)
COc1ccc(C(=O)c2cc(C(=O)/C=C/c3c(Cl)cccc3Cl)c3cc(C)ccn23)cc1	96.1% (inactive)
CCOC(=O)N(O)c1ccc(/C=C/c2ccccc2)cc1	-59.5% (active) and -52.6% (active)
COc1ccc(-n2c(-c3ccc(NC(=O)CCCl)cc3)nnc2-c2cc(OC)c(OC)c(OC)c2)cc1	-11.1% (active)
CCCCC/C(=C\c1ccccc1)C1OC(C)C(C)O1 (stereo not given)	98.8% (inactive)
C=C1C(=O)O[C@H]2[C@H]1CC/C(CNC(=O)C(C)c1ccc(CC(C)C)cc1)=C\CC[C@@]1(C)O[C@@H]21 (stereo not given in full)	-23.5% (active)
COc1cc(OC)c(C(=O)/C=C/c2ccc(C(F)(F)F)cc2)c(OC)c1	46.3% (inactive)
CN1CCN(c2ccc3nc(-c4ccc5nc(-c6ccc(C(F)(F)F)cc6)[nH]c5c4)[nH]c3c2)CC1	50.6% (inactive)
CCCN1C(=O)N(CCC)C2C1NC(=S)N2/N=C/C=C/c1ccccc1OC (stereo not given)	1.14% (active)
CCOC(=O)c1c(NC(=O)c2ccc(C(C)(C)C)cc2)sc2cc(OCCN3CCCCC3)ccc12	85.8% (inactive)
O=C(Nc1nc2ccc(O)cc2s1)c1cccc(C(F)(F)F)c1	84.6% (inactive)
O=C(Nc1cccc(Cl)c1)c1ccc(Cl)cc1Cl	96.9% (inactive)
Cc1ccc(-c2cc(-c3cccc4ccccc34)n3c(n2)nc2ccccc23)cc1	70.4% (inactive)

Compound	growth
Cn1cc(-c2nc(-c3c[nH]c4ncccc34)cs2)c2cc(Cl)ccc21	-3.54% (active)
CCCCC(=O)Nc1nc2ccc(SCCC)cc2s1	20% (inactive)
O=C1/C(=C/C=C/c2ccco2)SC(=S)N1C1CCCCC1	43.4% (inactive)
C=C[C@H]1CCC/C=C/[C@@H]2C[C@H](O)C[C@H]2[C@H](O)/C=C/C(=O)O1	-42.7% (active)
C=C(C)[C@@H]1CC[C@]2(C(=O)NC3CCCCC3)CC[C@]3(C)[C@H](CC[C@@H]4[C@@]5(C)CCCNC(C)(C)[C@@H]5CC[C@]43C)[C@@H]12	-85.4% (active)
COc1ccc(/C=C(\C#N)n2nnc3cc(F)c(F)cc32)c(OC)c1OC	35.3% (inactive)
COc1ccc(CCN2C(=O)/C(=C/c3nc(CO)cs3)SC2=S)cc1	27% (inactive)
Cc1cccc(C)c1N=c1oc2ccc(Cl)cc2nc1-c1ccccc1O	94.8% (inactive)
CC(=O)c1ccc(-n2c(-c3cc(-c4ccsc4)n[nH]3)n[nH]c2=S)cc1	97.3% (inactive)
N#Cc1c(-c2ccccc2)cc(-c2ccccc2)n(CC(=O)O)c1=O	37.8% (inactive)
CC(C)(C)c1nn(-c2ccccc2)c2c1C(=O)CSC(c1ccccc1Cl)N2 (stereo not given)	19.8% (inactive)
CCOS(=O)(=O)c1ccc([N+](=O)[O-])cc1	119% (inactive)
COc1ccc(C2NCCc3c2[nH]c2ccccc32)cc1CN1CCN(c2ccc(F)cc2)CC1 (stereo not given)	49% (inactive)
O=C(/C=C/c1ccccn1)c1ccccc1	21.3% (inactive)
COc1ccccc1NC(=O)N=Nc1c(O)[nH]c2ccccc12	86.1% (inactive)
COc1ccc(Nc2cnc3cc(NS(=O)(=O)c4ccc(C)cc4)ccc3n2)cc1	46.1% (inactive)
CN(C)Cc1ccc(C(=O)Nc2ccc3ncnc(Nc4ccc(Oc5cccc(F)c5)c(Cl)c4)c3c2)cc1	-63% (active)
COc1cc(C2NC(=O)c3ccccc3N2)ccc1OCCCCCOc1c(OC)cc(C2=NOC(c3cc(OC)c(OC)c(OC)c3)C2)cc1OC (stereo not given)	9.53% (active)
O=C(CN1CCOCC1)Nc1ccc2ncnc(Nc3ccc(OCc4cccc(F)c4)c(Cl)c3)c2c1	-25.1% (active)
O=C(C[n+]1ccnc2ccccc21)c1ccc(O)c(O)c1	3.88% (active)
